Rows were chosen to be rich in hits. Some 32% of all compounds tested hit in one or more screens of this group.
PostGolgi ctrl: growth of the yeast control strain, post-Golgi counter-screen | AID 738 | efflux-deficient yeast background strain, growth absorbance A615, 16 h | inhibition, % at 10 µM | 5% of 98,000 active
CYP2C19 act: increases human CYP2C19 enzyme activity | P33261 | recombinant CYP2C19, luciferin-H EGE luminescence; active compounds read high; 0 = fully inhibited enzyme, 1 = untreated enzyme | activation factor at 5 µM | 96,000 tested, under 10 active;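 active means activation factor of at least 2 at 5 µM in the primary screen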;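 further: 0 = wells with 2.5 mM tranylcypromine and 1 = vehicle-only wells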
CYP2C19 inh: blocks human cytochrome P450 2C19; inhibition, % at 5 µM; P33261; AID 778; CYP2C19 Supersomes, luciferin-H EGE luminescence, 30 min; 21% of 96,000 active;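 active means CYP2C19 inhibition above a set limit at 5 µM in the primary screen, cut at about 50% in these data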;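 further: plate controls were negative control wells for no effect and 2.5 mM tranylcypromine positive control for full effect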
CYP2C9 act: increases human cytochrome P450 2C9 activity | activation factor at 5 µM | 1.4% of 96,000 active | AID 1024 | P11712 | recombinant CYP2C9, luciferin-H conversion, luminescence; active compounds read high; factor 1 = untreated enzyme, 0 = blocked;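 active means activation factor of 2 or more for CYP2C9 at a 5 µM dose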;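 further: 0 = sulfaphenazole-blocked wells and 1 = vehicle-only wells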
PostGolgi yeast: growth inhibition of a yeast mutant, post-Golgi transport screen; post-Golgi transport phenotypic cell assay; inhibition, % at 10 µM; 0.9% of 98,000 active; AID 739;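 further: yeast cells grown in 1536-well plates; yeast grown about 18 h at 30C before absorbance read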
CYP2C9 inhib: blocks human cytochrome P450 2C9 | CYP2C9 Supersomes, luciferin-H conversion, luminescence | P11712 | inhibition, % at 5 µM | 20% of 96,000 active;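 active means blocking of liver enzyme CYP2C9 beyond about 50% at 5 µM, limit read from the data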
* hit, by the source's call; · = no result given. Unless noted, no stated cut-off is given here; in the data, active means inhibition above about 30%; inactive means the rest.

SMILES | PostGolgi ctrl | CYP2C19 act | CYP2C19 inh | CYP2C9 act | PostGolgi yeast | CYP2C9 inhib
COc1ccccc1CC1/C(=N/O)C2CCN1CC2 (configuration not stated) | 9 | 0.8 | 18 | 0.9 | 24 | 9
O=C1C2CCN(CC2)C1Cc1ccc(OCCOc2ccccc2)cc1 (configuration not stated) | 43* | 1.1 | -15 | 1.1 | 1 | -9
COc1cc(Br)cc(CN2CCN(C)CC2)c1O | 6 | 1 | 2 | 1.1 | -39 | -7
CCOC(=O)c1c(C)n(CCN2CCN(C)CC2)c2ccc(OC)cc12 | -5 | 0.9 | 7 | 0.9 | 0 | 13
COc1ccc(C2SCC(=O)Nc3c2c(C)nn3C2CCOC(C)(C)C2)cc1OC (configuration not stated) | 5 | 1 | 4 | 0.8 | 0 | 21
CCOC(=O)N1CCC(NC(=O)CCc2nc(C3=CCN(C)CC3)no2)CC1 | 6 | 1 | 1 | 1 | 25 | 2
O=P(O)(O)C12CC3CC(CC(C3)C1)C2 | -1 | 0.6 | 45 | 0.4 | 2 | 62*
CCCCCCOc1ccc(CN2CCN(CCO)CC2)cc1 | 31* | 0.9 | 10 | 1 | 89* | 2
CC(C)c1cccc(C(C)C)c1OCCn1ccnc1 | 16 | 0 | 99* | 0.2 | 26 | 78*
CCOP(=O)(OCC)C(NC(=O)c1ccc(Cl)cc1)=C(Cl)Cl | -2 | 0.4 | 64* | 1 | -4 | 1
CCN1CCN(C(=O)COc2cc(=O)n(CC)c3ccccc23)CC1 | 8 | 1 | 4 | 1.4 | 7 | -43
N#CC1=C(N)Oc2c(c(=O)oc3ccccc23)C1c1cccnc1 (configuration not stated) | 10 | 1.1 | -9 | 0.4 | 2 | 64*
O=C(c1cccs1)c1cn(Cc2ccccc2Cl)c2ccccc12 | 1 | 0.9 | 13 | 0.4 | 28 | 62*
CCOC(=O)c1c(-n2c(C)cc(/C=C3\C(=O)NC(=O)N(C)C3=O)c2C)sc2c1CCCC2 | 20 | 0.6 | 43 | 0.3 | -1 | 71*

Assay outcomes: PubChem, several laboratories
